Screens deposited in PubChem BioAssay by several laboratories.
This excerpt belongs to a sample that is enriched for hits.
FAK blocker: inhibitors of human focal adhesion kinase; biochemical FAK kinase activity assay; 97,000 tested, 0.84% active; Q05397; inhibition, %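 (tested at 7 µM)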;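 further: 0% = DMSO and 100% = reference compound high control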
hDAT+cocaine: modulates human dopamine transporter uptake under cocaine; Q01959; LLC-PK1 hDAT cells, [14C]-dopamine uptake with cocaine IC80; actives deviate in either direction; 110,000 tested, 1.3% active; AID 449768; B-score at 10 µM;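 active means Z score or B-score, a plate-position-corrected score, falls beyond the plate's 99.7% confidence bounds, in either direction; inactive means both scores lie inside the 99.7% bounds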;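 further: scored against the spread of the other compound wells on the same plate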
Mac1 fbg enh: CD11b/CD18-fibrinogen binding enhancement; P05107+P11215; 93,000 tested, 0.07% active; AID 1499; K562 CD11b/CD18 adhesion to fibrinogen, ATPlite luminescence; activation, % at 10 µM;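 active means 10 µM primary screen giving 50% or more activity, confirmed by 40% or more on retest at that dose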
PTK2B oligo ant: Pyk2 (human) oligomerization antagonism. 99,000 tested, 0.83% active. Q14289. AID 1347419. Q293 cells, Pyk2 FERM NanoBiT luminescence; stronger effect = lower value. z-score (the deposit names both 25 µM and 10 µM);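 active means Z-score of -3 or lower, scaled per plate to the spread of control and sample wells; inactive means z-score above -3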;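 further: negative z-score means lost luminescence so less FERM oligomerization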
Target sequence (Q14289 whole entry, looked up): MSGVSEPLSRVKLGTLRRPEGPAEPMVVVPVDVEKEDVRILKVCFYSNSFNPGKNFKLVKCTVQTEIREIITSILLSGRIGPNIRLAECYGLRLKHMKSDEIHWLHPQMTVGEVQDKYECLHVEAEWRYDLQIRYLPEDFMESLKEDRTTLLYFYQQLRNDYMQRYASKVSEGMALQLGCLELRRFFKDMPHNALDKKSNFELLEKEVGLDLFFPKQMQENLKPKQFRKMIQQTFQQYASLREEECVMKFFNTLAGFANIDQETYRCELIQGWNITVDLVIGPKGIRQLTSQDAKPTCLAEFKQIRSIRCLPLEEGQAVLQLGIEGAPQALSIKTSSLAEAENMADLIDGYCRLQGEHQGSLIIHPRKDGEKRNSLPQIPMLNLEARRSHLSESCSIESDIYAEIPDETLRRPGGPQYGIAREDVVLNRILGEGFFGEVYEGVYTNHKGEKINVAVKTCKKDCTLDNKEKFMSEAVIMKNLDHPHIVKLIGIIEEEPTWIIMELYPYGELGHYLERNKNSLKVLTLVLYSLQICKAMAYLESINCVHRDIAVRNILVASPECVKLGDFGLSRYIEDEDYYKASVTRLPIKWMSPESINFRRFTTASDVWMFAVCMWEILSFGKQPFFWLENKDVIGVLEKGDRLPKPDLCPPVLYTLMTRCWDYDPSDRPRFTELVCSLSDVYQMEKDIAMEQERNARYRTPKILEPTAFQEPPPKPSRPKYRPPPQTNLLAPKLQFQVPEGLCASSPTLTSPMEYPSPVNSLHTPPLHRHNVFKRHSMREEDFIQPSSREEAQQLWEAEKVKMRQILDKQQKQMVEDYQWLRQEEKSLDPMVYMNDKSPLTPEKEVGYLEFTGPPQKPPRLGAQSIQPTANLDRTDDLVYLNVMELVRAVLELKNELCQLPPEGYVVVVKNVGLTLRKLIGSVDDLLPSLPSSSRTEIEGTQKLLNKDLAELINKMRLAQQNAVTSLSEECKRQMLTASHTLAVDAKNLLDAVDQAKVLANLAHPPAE
D1 mod: allosterically modulates the human D1 dopamine receptor; B-score at 10 µM; P21728; AID 641; HEK293 D1, CRE-luciferase, dopamine EC30 potentiation; actives deviate in either direction; 58,000 tested, 5.9% active;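 active means luminescence count or its row- and column-corrected plate score outside the 99.7% band of the plate's sample wells, on either side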
CD11b adhes inh: blocks human CD11b/CD18 adhesion to fibrinogen; K562 CD11b/CD18 adhesion to fibrinogen, ATPlite luminescence; Mn2+ added to activate the integrin; inhibition, % at 10 µM; 93,000 tested, 0.54% active;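 active means primary inhibition of 50% or more at 10 µM, then 40% or more on retest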
FAK inh conf: FAK (human) inhibition confirmed | shares compounds with FAK blocker | FAK kinase biochemical inhibition assay | inhibition, % at 7 µM | 750 tested, 28% active
Active calls of the source: *; x = not tested or not shown. Unless noted, no stated cut-off is given here; in the data, active means inhibition above about 19%; inactive means the rest.

SMILES	FAK blocker	hDAT+cocaine	Mac1 fbg enh	PTK2B oligo ant	D1 mod	CD11b adhes inh	FAK inh conf
Cc1ccc(Nc2ncnc3nc[nH]c23)cc1Cl	31*	-1.4	2	x	-3.5*	13	10
CCOC(=O)N1CCN(C(=O)c2oc3ccc(S(=O)(=O)N4CCOCC4)cc3c2C)CC1	x	1.7	-3	0.17	x	4	x
O=C(Cn1c(=O)c(=O)n(Cc2ccccc2)c2ccc(Cl)cc21)Nc1cccc(F)c1	x	x	9	x	x	-5	x
CCOc1ccc2nc(SCC(=O)N3CCCCCC3)c(C#N)cc2c1	25*	1.1	-1	-2	1.1	6	9
O=C(Nc1ccccc1C(=O)NCc1ccc(Cl)cc1)c1ccco1	27*	x	2	-2	1.6	-1	2
Clc1ccc(CON/C=N/c2ncnc3sccc23)cc1	4	0.25	x	1.1	x	x	x
N#C/C(=N\Nc1c(Cl)cccc1Cl)C(=O)NN	45*	0.43	-1	0.24	x	7	33*
O=C(Nc1cccc(Cl)c1)ON=C1c2ccccc2-c2ccccc21	39*	-0.0053	1	1.1	x	-5	5
O=C(NCCO)c1cccc(Nc2nc(-c3ccccc3)c3cc(Cl)ccc3n2)c1	33*	1.8	x	-2.1	x	x	1
CCOC(=O)c1cnc2c(-c3ccccc3)cnn2c1N	29*	0.48	-6	0.41	-2.3	67	0
Cc1ccc(C(=O)c2c(C)oc3c2C(=O)C(=O)c2ccccc2-3)cc1	21*	-0.065	x	-3.8*	x	x	14
Cc1nc(NC(=O)CSc2nc3cccnc3n2C2CCCCC2)sc1C	-3	-0.69	4	0.6	1.6	-2	x
C=CCNc1nc(N)c(C(=O)Nc2cc(C)on2)s1	2	0.54	1	0.12	x	1	x
COCCCn1c(SCc2cc(=O)[nH]c3ccccc23)nnc1-c1ccco1	3	0.25	-4	-0.56	-0.036	-2	x
Cn1c(=O)n(CCc2ccccc2)c(=O)c2c1nc1n2CCN1c1ccccc1	x	x	x	x	0.38	x	x
COc1ccc(CN(C(=O)c2ccc3c(c2)OCCO3)C(C(=O)NC2CCCCC2)c2ccc3ncccc3c2)cc1 (configuration not stated)	-4	0.53	x	-1	x	x	x
CCCNc1nc2c(c(=O)[nH]c(=O)n2C)n1CCCc1ccccc1	2	-0.83	-4	-0.28	1.1	18	x
O=S(=O)(c1ccc(Oc2ccc(-c3nnco3)cc2)nc1)N1CCC(Cc2ccccc2)CC1	19*	-0.33	3	0.93	-0.68	-24	8
Cc1ccc(S(=O)(=O)NNC(=O)C(O)(c2ccccc2C)c2ccccc2C)cc1	x	x	x	-1.1	x	x	x
CC(=O)Nc1ccc(N=Cc2nc(-c3ccc(C)cc3)oc2O)cc1	24*	0.2	42	0.07	0.069	-6	12
O=C(c1ccc2nc(-c3ccco3)c(-c3ccco3)nc2c1)N1CCN(c2ncccn2)CC1	55*	-0.085	1	-0.79	x	-4	-3
CCOC(=O)C(NC(=O)c1ccccc1)(OCC1(CC)COC1)C(F)(F)F (configuration not stated)	-4	-1.2	x	-0.18	x	x	x
COc1ccc(/C=N/n2cc(-c3ccccc3)nc2N)cc1	x	1.2	2	1.3	0.41	-21	x
Nc1c(C(=O)Nc2nc3ccccc3s2)sc2nc(-c3cccs3)ccc12	49*	-0.071	6	0.79	x	16	27*
CCOC(=O)c1ccc2ncc(C(=O)OCC)c(NCc3ccco3)c2c1	23*	0.13	-3	0.46	1.1	8	9
SMILES	FAK blocker	hDAT+cocaine	Mac1 fbg enh	PTK2B oligo ant	D1 mod	CD11b adhes inh	FAK inh conf
N/C(=N\OC(=O)c1ccc(Cl)cc1)c1ccc(Cl)cc1	5	0.13	x	-0.25	x	x	x
CC(C)(C)c1nc2ccccc2c2nnc(SCC(=O)Nc3nccs3)n12	8	-0.71	x	-2.3	x	x	x
CCN(CC)C(=O)CSc1nc(N)c2c3c(sc2n1)CC(C)CC3 (configuration not stated)	28*	2.1*	-2	-1	x	6	32*
COc1ccc(NC(=O)CC2C(=O)N(c3cccc(OC)c3)C(=O)N2CCC(C)C)cc1 (configuration not stated)	2	0.89	2	0.07	x	-9	x
O=c1c(O)c(-c2cccs2)oc2ccccc12	23*	-0.0039	3	-1.1	0.71	-54	12
Cc1cc(C)n(-c2nc3nonc3nc2Nc2cccc(C)c2C)n1	-1	-0.54	-1	-0.1	x	0	x
CCCCCCSc1nc2c(c(=O)[nH]c(=O)n2C)n1C	-3	-1.2	3	x	2.1	-2	x
O=C(NCc1ccccc1)c1ccc2nc(-c3ccco3)c(-c3ccco3)nc2c1	45*	-0.82	-2	-0.29	x	-5	4
O=C1CC(c2ccco2)CC2=C1C=Nc1ccccc1N2 (configuration not stated)	22*	-0.83	-3	1.3	x	3	0
COc1cccc(Nc2ncnc3nc[nH]c23)c1	23*	0.013	0	x	x	-12	5
Cc1ccc(C)n1Cc1ccc(C(=O)O)cc1	78*	-0.27	-8	2.8	x	1	-4
O=C1c2ccccc2C(O)(Cc2ccccc2)N1c1ccc2c(c1)OCO2 (configuration not stated)	x	0.95	7	0.02	-0.063	-25	x
O=C(O)C1CC(O)CN1C(=O)c1ccco1 (configuration not stated)	1	0.047	-1	0.34	x	-6	x
Cc1ccc(NC(=O)c2nccnc2C(=O)O)cc1C	6	-0.73	-2	x	x	-3	x
COc1ccc(C(=O)c2ccc(N3CCN(C(=O)c4ccc(F)cc4)CC3)c(F)c2)cc1Br	2	0.36	-5	1.9	x	49	x
O=C(NCCSc1c[nH]c2ccccc12)c1ccc2c(c1)OCO2	x	-0.46	x	x	x	x	x
Cc1cccc(N2CSC3=C(C#N)C(c4ccc(C)o4)CC(=O)N3C2)c1 (configuration not stated)	24*	-0.23	110	x	-0.86	-20	9
Cc1cccc(-n2c(SCc3cc(=O)n4c(C)cccc4n3)nc3[nH]ncc3c2=O)c1	1	x	-2	x	x	7	x
O=C1Nc2ccccc2C12OCC(COc1ccc(Cl)cc1)O2 (configuration not stated)	20*	1	10	-0.88	-0.67	12	1
OCC(CO)(CO)N=Cc1cc(Br)ccc1O	0	1.1	29	0.34	0.69	1	x
O=C1c2[nH]nc(-c3ccccc3O)c2C(c2cccc(O)c2)N1Cc1ccco1 (configuration not stated)	2	2.1	7	-2.5	x	11	x
c1ccc(N(c2ccccc2)c2nc(N3CCOCC3)nc(N3CCOCC3)n2)cc1	x	x	-3	x	1.8	8	x
O=C(COc1ccc(-n2cnnn2)cc1)NC1CCCCC1	x	1.6	-2	-0.63	-0.33	-3	x
COc1cccc(OCCCCSc2ncccn2)c1	-2	0.63	-1	0.67	x	0	x
CCC1(CC)NC(=O)N(CC(=O)Nc2sc3c(c2C(N)=O)CCC3)C1=O	28*	0.88	79	0.23	-1.3	-8	6
O=C(CNC(=O)c1ccco1)NCC(=O)OCc1ccc(Cl)cc1	39*	1	2	0.49	x	4	1
